Measured values taken from PubChem BioAssay AID504714 (Sanford-Burnham Center for Chemical Genomics, 2011).
The campaign covered roughly 1,000 compounds. Fewer than 10 were called active. How the calls were made is not given here. The list is a sample of the results.

Assay: E. coli UDG inhibitors, confirmation, counter-screen for APOBEC3A inhibitor project, biochemical, single concentration, fluorescence, FAM/TAMRA oligo (AID 504714)
Conditions: UDG counterscreen, FAM/TAMRA uracil oligo fluorescence; at 20 µM; stronger effect = higher value

Row | SMILES | inhibition
1 | CCCN1C2=C(C(=O)CCC2)C(c2ccc(O)c(Br)c2)C2=C1CCCC2=O | 0.9% (inactive)
2 | COc1ccc(CNc2nnnn2C)cc1 | -2.73% (inactive)
3 | CCN1C(=NCC(C)C)N[C@@H](CCc2ccccc2)[C@H](C(=O)NCC(C)C)[C@H]1C | -1.61% (inactive)
4 | COC(=O)C[n+]1cccc2ccccc21 | -1.97% (inactive)
5 | N#Cc1ccsc1NC(=O)CN1CCN(S(=O)(=O)c2cc(Cl)ccc2Cl)CC1 | -0.63% (inactive)
6 | COc1ccc(Br)cc1CN(C)C(=O)C1CC(=O)N(C2CCCC2)C1 (centres undefined) | 1.84% (inactive)
7 | COCCCn1c(Cc2csc(Nc3cccc(Cl)c3)n2)nnc1SCC(=O)OC1CCCCC1 | 5.59% (inactive)
8 | COc1ccc(CCNC(=O)COC(=O)/C=C/c2cccs2)cc1OC | -1.3% (inactive)
9 | COc1ccccc1CCNC(=O)C1CCN(C(=O)/C=C/c2ccccc2)CC1 | 2% (inactive)
10 | CCCCNC(=O)CSc1nc2ccc(NC(=O)CSc3nnc(N)s3)cc2s1 | -1.96% (inactive)
11 | CC(C)CCOc1ccc(C(=O)C[N+]2(C)CCOCC2)cc1 | 1.5% (inactive)
12 | O=C(c1ccc(CS(=O)(=O)c2ccccc2)o1)N1CCN(c2ccccc2)CC1 | -1.02% (inactive)
13 | COC(=O)C1=C(C)N(Cc2ccccc2)C(=NCCCOC(C)C)N[C@H]1c1ccccc1 | -3.67% (inactive)
14 | CC1(C)CC(N2CCN(C(c3ccccc3)c3ccccc3)CC2)=CC(=[N+]2CCCCC2)C1 | -2.53% (inactive)
15 | S=C(Nc1cccnc1)Nc1ccccn1 | -1.6% (inactive)
16 | CC1(C)Oc2ccc3ccc(=O)oc3c2/C(=C/NCCO)C1=O | -2.48% (inactive)
17 | NS(=O)(=O)c1cc(C(=O)OCC(=O)NNC(=O)c2ccccc2)ccc1Cl | 5.01% (inactive)
18 | O=C1c2oc3ccccc3c(=O)c2C(c2cccc(O)c2)N1c1ccccn1 (centres undefined) | 3.41% (inactive)
19 | CSc1nnc(SCc2nc3sc(C(=O)O)c(C)c3c(=O)[nH]2)s1 | -3.34% (inactive)
20 | CCn1c(SCC(=O)Nc2cccc(F)c2)nnc1-c1cc2cc(Br)ccc2o1 | 6.96% (inactive)
21 | CCOC(=O)c1ccc(NC(=O)CSc2ncccn2)cc1 | 1.35% (inactive)
22 | Cc1ccc(CCCOC(=O)C[N+]2(C)CCCCC2)cc1 | 0.55% (inactive)
23 | C[N+](C)(CCCCCC[N+](C)(C)CCCN1C(=O)c2cccc3cccc(c23)C1=O)CCCN1C(=O)c2cccc3cccc(c23)C1=O | 1.2% (inactive)
24 | CC(Oc1ccc(F)cc1)C(=O)Nc1cc(S(=O)(=O)N2CCOCC2)ccc1N1CCN(C)CC1 (centres undefined) | -3.61% (inactive)
25 | C=CC1=C(C(=O)O)N2C(=O)[C@@H](NC(=O)/C(=N/OCC(=O)O)c3csc(N)n3)[C@H]2SC1 | -3.4% (inactive)
26 | O=C(COC(=O)c1cnc(Cl)c(Cl)c1)NCc1ccco1 | 0.62% (inactive)
27 | Cc1ccc(C(=O)N/N=C\c2cc(Br)c(Br)o2)cn1 | 2.94% (inactive)

Row | SMILES | inhibition
28 | CC(C)c1ccc(/C=C2\NC(=O)NC2=O)cc1 | -1.04% (inactive)
29 | CC[n+]1cc(C)ccc1/C=C/c1ccc(N(C)C)cc1 | -2.09% (inactive)
30 | CS(=O)(=O)c1ccc2c(c1)SC1=NC(=O)/C(=C/c3ccco3)C(=N)N12 | 1.37% (inactive)
31 | CC(=O)Nc1ccc(NC(=O)C2CCCN(S(=O)(=O)c3ccc(Cl)cc3)C2)cc1 (centres undefined) | 7.05% (inactive)
32 | CCNC(=O)COC(=O)CCNC(=O)c1cccc(C)c1 | -0.25% (inactive)
33 | CC(=O)Nc1ccc(Nc2cc(C)nc(Nc3ccc(NC(C)=O)cc3)n2)cc1 | 4.81% (inactive)
34 | CCCCCCCC[n+]1cccc(C(=O)N2c3c(nc(N)[nH]c3=O)NC(C)C2C)c1 (centres undefined) | -1.86% (inactive)
35 | C[n+]1ccc(C(=O)NCc2ccccc2)cc1 | -2.62% (inactive)
36 | CCN1C(=NCCc2cccnc2)N[C@@H](c2ccccc2)[C@H](C(=O)OC)[C@H]1C | -0.96% (inactive)
37 | O=C(Nc1cccc(-c2nc3ccccc3[nH]2)c1)c1ccc(C(=O)Nc2cccc(-c3nc4ccccc4[nH]3)c2)cc1 | -1.03% (inactive)
38 | CC(/C=C/c1ccccc1)=N\NC(=O)C1CC1(C)c1ccccc1 (centres undefined) | 1.23% (inactive)
39 | Cc1cc2c(cc1C)[n+](C)cn2CC(O)COCC1CC=CCC1 (centres undefined) | 4.84% (inactive)
40 | Cc1csc(SCC(=O)Nc2sccc2C#N)n1 | -2.94% (inactive)
41 | COc1ccc(C)cc1NC(=O)CCCN1C(=O)NC(C)(C)C1=O | 2.69% (inactive)
42 | CCN(CC)CCCNC(=O)CCn1nc(-c2ccc(Cl)cc2)ccc1=O | -0.02% (inactive)
43 | N#Cc1ncc(C(F)(F)F)cc1Oc1cccnc1 | -2.52% (inactive)
44 | C[N+]1(CCNC(=O)/C=N/O)CCCCC1 | 2.37% (inactive)
45 | CSc1nnc(-c2ccncc2)n1CCCN1CCCC1=O | 2.58% (inactive)
46 | C[N+]1(CC(O)COc2ccccc2)CCN(C(=O)c2ccc([N+](=O)[O-])cc2)CC1 (centres undefined) | -0.77% (inactive)
47 | CCCc1nc(-c2cc3cc(C)ccc3[nH]c2=O)no1 | -1.41% (inactive)
48 | CCN1C(=NCc2ccc(OC)cc2)N[C@@H](CCc2ccccc2)[C@H](C(=O)NCc2ccc(OC)cc2)[C@H]1C | 2.26% (inactive)
49 | CCS(=O)(=O)c1ccc(-c2cccc(NC(=O)c3ccc(Br)o3)c2)nn1 | -1.58% (inactive)
50 | COc1ccc(Cc2nnc(NC(=O)c3ccc(OC)cc3OC)s2)cc1 | 2.26% (inactive)
51 | Cc1nnc(N/N=C/c2ccccn2)[nH]c1=O | 3.44% (inactive)
52 | COc1ccccc1-c1noc(CSc2nc(C)cc(=O)[nH]2)n1 | -1.99% (inactive)
53 | N#Cc1ccccc1CN1C(=O)S/C(=C/c2cccn2-c2cccc(C(=O)O)c2)C1=O | -1.19% (inactive)
54 | CC[n+]1c(C)n(-c2ccccc2)c2ccc(NC(C)=O)cc21 | -1.23% (inactive)
